In PubChem BioAssay (NCI):
About 83,000 compounds went through this panel and 20% of them were active in at least one assay; those are over-represented in the sample as a whole.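 Single-concentration screen, 48 h exposure, 96-well plates. Endpoint: percent growth. Below 10 = active.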 Active and inactive are the calls of the source.

Tested on: HL-60(TB) leukemia
Assay: NCI-60 one-dose screen, 48 h (100 = growth as untreated, 0 = no growth, -100 = all killed)
Settings: 10 µM unless noted

Structure (SMILES)	growth
S=C(NCc1ccccc1)NCc1ccccc1	84.7% (inactive)
COc1cccc(-c2nc3sccn3c2-c2ccnc(NCCCNS(=O)(=O)c3ccccc3)c2)c1	-12.4% (active)
Cc1cc[n+](CCCC[n+]2ccc(C)cc2)cc1	94.5% (inactive)
CC1CN(Cc2ccccc2)C(=O)NC1=O (stereo not given)	88.7% (inactive)
COc1ccc(Nc2nc(NCCNc3ccnc4cc(Cl)ccc34)nc(N3CCOCC3)n2)cc1	22.8% (inactive)
COc1cc2c(=O)n(CCCN(C)C)c3c4cc5c(cc4ccc3c2cc1OC)OCO5	55% (inactive)
CCCCCCCCCCOC(C)=O	107% (inactive)
COc1ccc2c(c1)/C(=C\c1c[nH]c3ccc(OC)cc13)C(=O)N2	20.8% (inactive)
CC1(C)CC[C@]23CC[C@]4(C)[C@H](CC[C@@H]5[C@@]6(C)C/C(=C/c7ccncc7)C(=O)C(C)(C)[C@@H]6CC[C@]54C)[C@H]2[C@H]1OC3=O	43% [100 µM] (inactive)
COc1ccc(C2C=C(c3ccc(OC)c(OC)c3)N=C3SC=CN32)c(Br)c1 (stereo not given)	57.6% (inactive)
COc1ccc2c3ccnc(C(F)(F)F)c3n(CCCCN)c2c1	53.8% (inactive)
CCCCCCNC(=O)c1cc(NCc2cc(O)ccc2O)ccc1O	-6.21% (active)
COc1ccc2[nH]cc(C3(c4c[nH]c5ccc(OC)cc45)C(=O)Nc4ccc(F)cc43)c2c1	-40.3% (active)
O=C1/C(=C/c2ccccc2)Oc2ccc(O)c(I)c21	95.4% (inactive)
O=C(Nc1cccc2c1CCCC2)c1cc2ccccc2cc1O	14.9% (inactive)
Cc1ccc(C(=O)c2ccc(CC(=O)N=Nc3c(O)[nH]c4ccc(OC(F)(F)F)cc34)n2C)cc1	94.6% (inactive)
O=[N+]([O-])c1ccccc1NC1c2ccccc2Oc2ccccc21	-14.4% (active)
C=COC(=O)C(C)(C)C	98.9% (inactive)
O=Nc1ccc(NC(=O)Nc2ccc([N+](=O)[O-])cc2)cc1	89.8% (inactive)
CCCCCC/C=C\CCCCCCCCCc1cc(O)cc(OC)c1O	-44.7% (active)

Structure (SMILES)	growth
O=C(Nc1cccc(-n2ccc3c(NC(=O)c4ccccc4)ncnc32)c1)Nc1ccc(Cl)c(C(F)(F)F)c1	-1.92% (active)
N/C(=N\O)c1cn(C2OC(CO)C(O)C2O)c2ncnc(N)c12 (stereo not given)	-43.5% (active)
Cc1oc2c(C)c3oc(=O)cc(C)c3cc2c1CCl	70.8% (inactive)
O=C(CCc1nnc2sc(Cc3ccccc3Cl)nn12)c1nc2ncccc2[nH]1	116% (inactive)
c1cnc2ccc3ncccc3c2c1	98.9% (inactive)
CCCCCCCCCCCCS(=O)CC(C)O (stereo not given)	99% (inactive)
O=S(=O)(NCCNc1nccc(-c2c(-c3ccc(O)cc3)nc3sccn23)n1)c1cccc2ccccc12	90.3% (inactive)
CC(=O)Oc1ccc(Cl)cc1CN(C(C)=O)C1CCCCC1	92.8% (inactive)
O=C(C(=O)N1CCOCC1)c1ccc(OC2OC(CO)C(O)C(O)C2O)cc1 (stereo not given)	82.7% (inactive)
COc1cc(/C(C)=C(\c2ccc(Cl)cc2)c2ccc(OCCN(C)C)cc2)ccc1F	54.4% (inactive)
COc1ccc(NC(=O)c2sc3nc4c(cc3c2N)C(O)CCC4)cc1 (stereo not given)	93.2% (inactive)
CCn1cc(C(=O)O)c(=O)c2cc(F)c(N3CCNCC3)cc21	96.9% (inactive)
O=C(NCc1ccc(Cn2c(=O)sn(-c3ccccc3)c2=O)cc1)OCc1ccc2cccc(O)c2n1	-56.8% (active)
COc1ccc(Oc2ccc(/C=C/C(=O)c3cc4ccccc4oc3=O)cc2)cc1	31.1% (inactive)
COCCn1cc(-c2nc(-c3cc4cccnc4[nH]3)cs2)c2cc(OC)ccc21	55.5% (inactive)
O=C1N/C(=N/N=C(c2ccccc2)c2ccccc2)S/C1=C\c1ccc(Br)cc1	89.1% (inactive)
COc1cccc(C(=O)Cn2cc(/C=C(\C#N)S(=O)(=O)c3ccccc3)c3ccccc32)c1	102% (inactive)
C=C(C)[C@@H]1CC[C@]2(C(=O)NCCNCCNCCN)CC[C@]3(C)[C@H](CC[C@@H]4[C@@]5(C)CCC(=O)C(C)(C)[C@@H]5CC[C@]43C)[C@@H]12	-35.6% [100 µM] (active)
Cn1ncc(Cl)c1-c1cc(C(=O)N[C@H](CN)Cc2ccc(F)c(F)c2)oc1Cl	-35.6% (active)
COc1cc(C)cc2oc3oc(=N)c(C(=O)c4ccccc4)cc3c(=O)c12	112% (inactive)
